The supplement of paper PMC9694430

Tests used:
Experiment in all cases: thermal shift delta Tm vs DMSO control; higher = stronger stabilization (binding)
Conditions in all cases: 12.5 µM; protein concentration 2 µM
LOC_OS04G57630-cb004 = system: LOC_OS04G57630-cb004
Summary of the method: (§1)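 Compounds dissolved in DMSO were added to purified rice kinase domain constructs, which had been expressed in E. coli, for differential scanning fluorimetry. Each well held 19.5 μl of 2 μM kinase in 100 mM potassium phosphate pH 7.5, 150 mM NaCl, 10% glycerol and 5 × SYPRO Orange. Fluorescence was followed from 25°C to 95°C at a rate of 0.05°C/s. Shifts in Boltzmann-fitted melting temperature are triplicate means relative to DMSO-only protein.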

LOC_OS05G07850-cb002 = system: LOC_OS05G07850-cb002
Summary of the method: as §1

LOC_OS05G16824-cb004 = system: LOC_OS05G16824-cb004
Summary of the method: as §1

LOC_OS05G28520-cb001 = system: LOC_OS05G28520-cb001
Summary of the method: as §1

LOC_OS05G30820-cb001 = system: LOC_OS05G30820-cb001
Summary of the method: as §1

LOC_OS05G43570-cb004 = system: LOC_OS05G43570-cb004
Summary of the method: as §1

LOC_OS06G16330-cb003 = system: LOC_OS06G16330-cb003
LOC_OS06G16330-cb003, sequence (as listed by the source): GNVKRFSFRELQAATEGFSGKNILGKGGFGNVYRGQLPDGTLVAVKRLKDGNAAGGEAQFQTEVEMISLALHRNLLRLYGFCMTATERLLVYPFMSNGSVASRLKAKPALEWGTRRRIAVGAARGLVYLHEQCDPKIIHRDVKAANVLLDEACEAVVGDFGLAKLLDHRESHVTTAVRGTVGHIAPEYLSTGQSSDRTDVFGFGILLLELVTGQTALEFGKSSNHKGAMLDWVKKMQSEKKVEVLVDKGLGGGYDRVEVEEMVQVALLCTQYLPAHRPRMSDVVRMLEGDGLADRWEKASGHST
Summary of the method: as §1

LOC_OS06G22820-cb001 = system: T1, LOC_OS06G22820-cb001
T1 sequence (whole entry): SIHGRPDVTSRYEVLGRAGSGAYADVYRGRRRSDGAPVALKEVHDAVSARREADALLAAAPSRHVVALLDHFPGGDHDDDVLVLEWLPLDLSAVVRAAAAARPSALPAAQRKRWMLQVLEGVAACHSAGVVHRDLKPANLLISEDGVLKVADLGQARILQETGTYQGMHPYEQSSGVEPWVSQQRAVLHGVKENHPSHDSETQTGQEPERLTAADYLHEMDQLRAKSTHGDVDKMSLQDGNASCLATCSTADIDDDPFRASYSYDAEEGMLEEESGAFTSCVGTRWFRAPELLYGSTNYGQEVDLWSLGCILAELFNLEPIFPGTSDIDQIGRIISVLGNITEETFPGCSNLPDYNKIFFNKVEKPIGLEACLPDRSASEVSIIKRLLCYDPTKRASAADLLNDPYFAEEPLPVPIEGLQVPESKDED
Summary of the method: as §1

LOC_OS07G06570-cb004 = system: LOC_OS07G06570-cb004
Summary of the method: as §1

LOC_OS07G07230-cb001 = system: LOC_OS07G07230-cb001
Summary of the method: as §1

Row | Structure (SMILES) | thermal shift delta Tm (LOC_OS04G57630-cb004) | thermal shift delta Tm (LOC_OS05G07850-cb002) | thermal shift delta Tm (LOC_OS05G16824-cb004) | thermal shift delta Tm (LOC_OS05G28520-cb001) | thermal shift delta Tm (LOC_OS05G30820-cb001) | thermal shift delta Tm (LOC_OS05G43570-cb004) | thermal shift delta Tm (LOC_OS06G16330-cb003) | thermal shift delta Tm (LOC_OS06G22820-cb001) | thermal shift delta Tm (LOC_OS07G06570-cb004) | thermal shift delta Tm (LOC_OS07G07230-cb001)
1 | Cc1cc(F)c(Nc2ncnc3cc(OCc4ccccc4)ccc23)cc1O | -0.1 °C | 1.29 °C | -1.22 °C | 1.19 °C | 0.76 °C | 1.17 °C | -0.11 °C | 1.28 °C | 2.49 °C | 0.37 °C
2 | Nc1[nH]nc2nnc(-c3c(-c4ccccc4)nn4ccccc34)cc12 | 0.25 °C | 2.77 °C | 2.12 °C | 0.56 °C | 0.84 °C | 0.89 °C | 1.11 °C | 0.39 °C | 0.46 °C | 0.64 °C
3 | Cc1cnc(Nc2ccc(OCCN3CCCC3)cc2)nc1Nc1cccc(S(=O)(=O)NC(C)(C)C)c1 | 1.75 °C | 8.73 °C | 6.93 °C | 0.76 °C | 0.92 °C | 0.64 °C | 4.38 °C | 0.29 °C | 0.27 °C | 0.07 °C
4 | CN(C)CCOc1ccc(-c2nc(-c3ccncc3)c(-c3ccc4c(c3)CC/C4=N\O)[nH]2)cc1 | 0.24 °C | 1.09 °C | -2.35 °C | -0.03 °C | 0.65 °C | 0.64 °C | -0.3 °C | 0.47 °C | 0.49 °C | 0.18 °C
5 | COc1ccc(Cl)c(Nc2nc3ccccc3nc2NS(=O)(=O)c2cccc(NC(=O)C(C)(C)N)c2)c1 [Pilaralisib (XL147)] | 2.01 °C | 2.9 °C | 2.11 °C | 0.49 °C | 0.75 °C | 1.75 °C | 1.96 °C | 2.03 °C | 0.12 °C | 0.54 °C
6 | COc1ccc2[nH]cc(/C=C3\C(=O)Nc4ccc(NC(=O)CCN5CCCCC5)cc43)c2c1 | 0.69 °C | 8.06 °C | 4.33 °C | 0.72 °C | 0.68 °C | 0.6 °C | 2.98 °C | 0.74 °C | 1.1 °C | 0.33 °C
7 | CCNC(=O)Nc1ccc(-c2nc(N3CCOC[C@@H]3C)c3c(n2)C(C)(C)S(=O)(=O)C3)cc1 | -0.03 °C | 1.34 °C | 0.19 °C | 0.25 °C | 0.2 °C | 0.77 °C | -0.15 °C | 0.67 °C | 1.9 °C | 0.66 °C
8 | CN1CC[C@H](c2c(O)cc(O)c3c(=O)cc(-c4ccccc4Cl)oc23)[C@H](O)C1 [Flavopiridol (Alvocidib)] | 0.36 °C | 5.16 °C | 2.71 °C | -0.27 °C | 0.85 °C | 0.07 °C | 3.19 °C | 1.43 °C | 0.96 °C | 0 °C
9 | CNS(=O)(=O)Nc1nccc(Cc2c(C)c3ccc(Oc4ncccn4)cc3oc2=O)c1F | 0.3 °C | 0.16 °C | -1.72 °C | 0.32 °C | 0.47 °C | 0.49 °C | 0.47 °C | 0.62 °C | 1.63 °C | 0.51 °C
10 | CC(C)c1ccc2oc3nc(N)c(C(=O)O)cc3c(=O)c2c1 [Amlexanox] | 0.42 °C | 2.22 °C | 2.16 °C | 0.29 °C | 2.58 °C | 0.12 °C | 2.5 °C | 0.56 °C | 0.44 °C | 0.63 °C
11 | O=C(O[C@@H]1Cc2c(O)cc(O)cc2O[C@@H]1c1cc(O)c(O)c(O)c1)c1cc(O)c(O)c(O)c1 [(-)-Epigallocatechin Gallate] | 0.03 °C | -2.62 °C | -0.59 °C | 0.94 °C | 0.74 °C | 1.57 °C | 0.52 °C | 1.84 °C | -0.75 °C | 0.18 °C
12 | O=C(O)CCC(=O)Nc1ccc(Br)cn1 [Bikinin] | 0.15 °C | 0.5 °C | 0.58 °C | 0.89 °C | 0.45 °C | 0.76 °C | 0.72 °C | 0.48 °C | 0.42 °C | -0.18 °C
13 | CC(C)CC(=O)Nc1n[nH]c2c1CN(C(=O)C1CCN(C)CC1)C2(C)C | 0.48 °C | 0.58 °C | 0.18 °C | 0.19 °C | 0.53 °C | 0.86 °C | -0.05 °C | 3.38 °C | 0.44 °C | 0.05 °C
14 | CN1CCN(c2ccc(Nc3cc(-c4cccc(-n5ccc6cc(C7CC7)cc(F)c6c5=O)c4CO)cn(C)c3=O)nc2)CC1 | 0.45 °C | 2.96 °C | 0.67 °C | 0.6 °C | 0.63 °C | 0.46 °C | 0.74 °C | 0.59 °C | 1.21 °C | 0.61 °C
15 | Cc1cc(CN2CCN(c3c(Br)cnc4nc(-c5ccc(N6CCN(C)CC6)cc5)[nH]c34)CC2)no1 | 1.11 °C | 8.75 °C | 3.92 °C | 1.16 °C | 0.38 °C | 0.18 °C | 5.31 °C | 0.11 °C | 1.11 °C | 1.28 °C
16 | Cc1c[nH]c2nc(Nc3ccc(N4CCN(C)CC4)c(F)c3)nc(-c3cccc(CC#N)c3)c12 | 4.89 °C | 15 °C | 12.3 °C | 3.05 °C | 0.83 °C | 1.16 °C | 17.6 °C | -0.11 °C | 2.22 °C | 0.57 °C
17 | C[C@@H](Nc1cc(F)cc(F)c1)c1cc(C(=O)N(C)C)cc2c(=O)cc(N3CCOCC3)oc12 | 0.46 °C | -0.67 °C | -4.22 °C | 0.89 °C | 0.53 °C | 0.2 °C | -0.67 °C | 0.43 °C | 1.06 °C | 0.35 °C
18 | C[C@@H](Oc1cc(-c2cnn(C3CCNCC3)c2)cnc1N)c1c(Cl)ccc(F)c1Cl | 3.33 °C | 9.7 °C | 4.65 °C | 0.26 °C | 0.39 °C | 0.21 °C | 10.8 °C | 0.95 °C | 0.69 °C | 0.31 °C
19 | CO[C@H]1C[C@@H]2CC[C@@H](C)[C@@](O)(O2)C(=O)C(=O)N2CCCC[C@H]2C(=O)O[C@H]([C@H](C)C[C@@H]2CC[C@H](n3cnnn3)[C@H](OC)C2)CC(=O)[C@H](C)/C=C(\C)[C@@H](O)[C@@H](OC)C(=O)[C@H](C)C[C@H](C)/C=C/C=C/C=C/1C [Zotarolimus(ABT-578)] | 0.76 °C | 0.65 °C | -0.34 °C | 0.87 °C | 0.57 °C | 1.17 °C | -0.09 °C | 0.92 °C | 1.43 °C | -0.08 °C
